Assay outcomes from PubChem.
KCNH2 WT inh – inhibitors of human wildtype KCNH2 potassium channel | U2OS, BacMam KCNH2, thallium flux FluxOr; stronger effect = lower value | activity change, % at 1.84 µM | 340,000 tested, 0.37% active;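 active = maximum activity change below -70%; inconclusive = maximum activity change between -70% and -50%; inactive = maximum activity change above -50%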; note: % is set by controls: 0 for no effect and ±100 for the full control effect
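U2OS cells transduced with wild-type KCNH2 virus are loaded with FluxOr dye for 45 min, and thallium flux is measured in kinetic reads before and after stimulation buffer. Rate constants are normalized to DMSO controls.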
TRPV1 potentiator – enhances activation of the human vanilloid receptor TRPV1. 320,000 tested, 0.02% active. potentiation, % at 8.33 µM. AID 540277. Q8NER1. TRPV1-expressing cells, Fluo-8 calcium influx, capsaicin EC20 potentiation; in the data active = potentiation above about 80%; inconclusive = between about 30% and that limit; note: 0% is about no effect
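Cells expressing TRPV1 were dye-loaded with Fluo-8 and read kinetically: 10 s baseline, 3 min after compound (agonist portion), then 2 min after EC20 capsaicin (allosteric enhancer portion). Calcium-bound dye fluorescence at 480/520 nm.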
p53 reactivator – mutant p53 re-activation in reporter cells. H1299 p53-A138V BP100-luciferase reporter, luminescence, 24 h. Potency, µM (top dose mostly 92.2 µM), for the others: at the top dose activity change, positive = activation, usual class: activators. 320,000 tested, 0.063% active. AID 504706; active = well fitted activation curve with a large enough effect; inconclusive = small, poorly fitted or top-dose-only effect; inactive = no such curve, though single readings can be large or run the other way; note: potency is the fitted concentration of half-maximal effect; % of control where 0% means no effect; nearly all actives have a fitted effect of over 45% in size
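p53-null H1299 cells stably carrying temperature-sensitive p53-A138V and a BP100-luciferase reporter were pinned with compounds (4-point, 1:5 series) and held 24 hrs at 37 deg C. Luminescence was read 10 min after detection reagent.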
ClpP mod – qHTS Assay for Activators of ClpP. purified B. subtilis ClpP, FRET peptide cleavage, 20 min. Potency, µM (top dose mostly 57.5 µM), for inactives: at the top dose activity change, negative = active. 340,000 tested, 1.9% active; active = well fitted falling curve with a large enough effect; inconclusive = small, poorly fitted or top-dose-only effect; inactive = no such curve, though single readings can be large or run the other way; note: potency is the fitted concentration of half-maximal effect; the source files actives as falling curves though it sought activators and does not explain the sign; nearly all actives have a fitted effect of over 65% in size
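ClpP 10 microg/mL final, pH 8 Tris/KCl buffer with BSA, glycerol, Tween-20; compound pinned in; FRET-FV substrate; RT 20 min; Ex320/Em430; ΔFRET vs ADEP 5.8 microM, DMSO, no enzyme.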
KCNH2 3.1 block – KCNH2 3.1 (human) potassium channel inhibition. 340,000 tested, 0.95% active. activity change, % (tested at about 1.8 µM). U2OS KCNH2 3.1, thallium flux FluxOr; stronger effect = lower value;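 active = maximum activity change below -70%; inconclusive = maximum activity change from -70% to -50%; inactive = maximum activity change above -50%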;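 note: thallium influx rate constant from kinetic fluorescence after stimulation buffer; % is set by controls: 0 for no effect and ±100 for the full control effect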
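Channel expression came from 3.1 mutant virus (1.77 x 10^8 /mL) applied to suspended U2OS cells for 4 h. Flux was tracked with FluxOr dye plus Red40 quencher, and kinetic rate constants normalized to controls.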
TRPV1 agonist – human TRPV1 agonism; Q8NER1; TRPV1-expressing cells, Fluo-8 calcium influx, agonist mode; activation, % at 8.33 µM; 320,000 tested, 0.19% active; AID 540275; in the data active = activation above about 80%; inconclusive = between about 30% and that limit; note: 0% is about no effect
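Fluo-8 calcium influx in TRPV1-expressing cells, kinetic read (ex 480/em 520 nm). Compound added and read 3 min for agonist activity, followed by capsaicin at EC20 final and 2 min further read for enhancement.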
Active calls of the source: *; i = inactive; ? = inconclusive; . = no result given. Compounds with a hit are over-represented: about 2.6% of the library has one in this group of screens.

SMILES	KCNH2 WT inh	TRPV1 potentiator	p53 reactivator	ClpP mod	KCNH2 3.1 block	TRPV1 agonist
Nc1ccc(-c2nc3c(Cl)c(N)ccc3[nH]2)cc1	-6	-1	-8%	28µM*	1	-2
Cc1nn2c(N)c(C#N)cnc2c1-c1ccccc1	0	10	8%	-16%	8	-1
O=c1c2ccccc2nc2n1CCCS2	1	6	9%	-5%	5	4
Cc1c(CCC(=O)NCc2ccc(F)cc2)c(=O)oc2cc(O)ccc12	.	.	.	4%	.	.
O=c1[nH]c(=S)[nH]c2c1[C@H](CCc1cccc(Cl)c1)O[C@H](C1CC1)C2	.	.	.	1%	.	.
CS(=O)(=O)N1CCC(C(=O)Nc2ccc(Cl)cc2Cl)CC1	-17	.	.	0%	-71*	.
Cc1cc(Br)ccc1NC(=O)c1cc2c(s1)-c1ccccc1SC2	.	.	.	14µM*	.	.
C=C1C=C(C(F)F)n2ncc(C(=O)NCc3ccc(OC)cc3)c2N1	.	.	.	-4%	.	.
COc1ccc(/C=C/C(=O)Nc2ccc(OC)cc2[N+](=O)[O-])cc1	-5	-6	-7%	-2%	-85*	12
CC(Oc1ccccc1)C(=O)Nc1cccc(-c2nc3ccccc3[nH]2)c1 (stereo not drawn)	0	-8	?	35µM*	-15	19
COc1cccc(CN(C)C(=O)c2ccccc2Sc2ccccc2C#N)c1	-7	11	-3%	-2%	-93*	2
O=C(C[N+]1(CCc2ccccc2)CCOCC1)c1cccc([N+](=O)[O-])c1	.	.	.	0%	.	.
Cc1ccc(C)c(N2CCN(C(=O)CSCc3ccccc3Cl)CC2)c1	.	.	.	-3%	.	.
COc1ccccc1-c1ccc(/C=C2/C=C(CC(C)C)OC2=O)o1	-7	18	15%	35µM*	-10	-16
CCCCCCC(=O)Nc1ccc(Cl)cn1	-5	-15	.	-3%	10	?
CN(C)c1ccc(/C=C/c2cc(=O)[nH]c3ccccc23)cc1	.	.	.	-15%	.	.
CCOc1ccccc1NC(=O)CCC(=O)Nc1ccc2nc(N3CCN(C)CC3)cc(C)c2c1	10	3	-4%	25µM*	-5	0
CCc1ccccc1OCCSc1nnc(-c2cc(OC)c(OC)c(OC)c2)o1	.	.	.	25µM*	.	.
Nc1nc2ccccc2n1CCOc1ccc(Cl)cc1	-18	1	.	-1%	-84*	-5
CCCNC(=O)c1ccc2nc(-c3ccccc3)c(-c3ccccc3)nc2c1	2	-7	3%	28µM*	-1	25
O=C(CC1N=C2c3ccccc3N=C(SCc3ccccc3Cl)N2C1=O)NC1CCCCC1 (stereo not drawn)	.	.	.	-4%	.	.
Clc1ccc2oc(-c3ccccn3)nc2c1	-4	-8	?	16µM*	-6	13
CCO/C(=C/c1sc2ccc(OC)cc2[n+]1CCCS(=O)(=O)[O-])CC	0	2	0%	-13%	-6	0
CC(=O)Nc1c([N+](=O)[O-])cc2c3c(cccc13)CC2	.	.	.	2%	.	.
CCCCNC(=O)C1c2ccccc2OCC(=O)N1Cc1ccccn1 (stereo not drawn)	.	.	.	-5%	.	.
SMILES	KCNH2 WT inh	TRPV1 potentiator	p53 reactivator	ClpP mod	KCNH2 3.1 block	TRPV1 agonist
Cc1nc2ccccc2nc1/C=C/c1ccc(N(C)C)cc1	.	.	.	1%	.	.
CCc1cc[n+](C(C(=S)Nc2cccc(C)c2)=C([O-])c2ccc(C)c([N+](=O)[O-])c2)cc1	26	.	.	0%	-19	.
COc1ccc(-c2cc(C(=O)N3CCCCCC3)c3ccccc3n2)cc1	-4	5	2%	6.3µM*	24	-2
Cc1nn(CC(=O)NCCCN2CCC(Cc3ccccc3)CC2)c(=O)c2cc(-c3ccccc3)nn12	-87*	3	11%	-2%	-103*	3
CN(C)c1ccc(NC(=O)COC(=O)Cn2nnc3ccccc32)cc1	-2	5	14%	25µM*	-3	-1
Cc1nc(N2CCOCC2)c2cc(-c3ccccc3)sc2n1	-24	-28	0%	32µM*	12	?
CN(c1ccccc1C(=O)NC1CCCCC1)S(=O)(=O)c1ccccc1	1	1	-5%	3%	2	7
CCOC(=O)c1ccc(S(=O)(=O)NCC(c2ccc(N(C)C)cc2)c2c[nH]c3ccccc23)cc1 (stereo not drawn)	10	-4	-2%	25µM*	-4	3
CCc1ccccc1NC(=O)CN(c1cc(C(F)(F)F)ccc1Cl)S(=O)(=O)c1ccccc1	.	.	.	-2%	.	.
CCOC(=O)c1oc2nc(C)c3c(c2c1N)CC(C)(C)OC3	19	-14	5%	10µM*	16	10
COc1ccc(NC(=O)CN(C)C(=O)/C=C/c2ccc(OCc3ccccc3)cc2)cc1	-11	-7	-5%	28µM*	-4	15
Cc1ccc(S(=O)(=O)N2[C@@H](c3cccc(Cl)c3)C(C(=O)OC(C)(C)C)=CC[C@H]2c2ccc(C(C)C)cc2)cc1	.	.	.	-2%	.	.
Cc1nn2c(=O)cc(COc3ccc(/C=C(\C#N)C(=O)Nc4ccc(F)cc4)cc3)nc2s1	.	.	.	1%	.	.
COc1ccc(NC(=O)CSc2c3c(nc4ccc(Cl)cc24)CCCC3)cc1Cl	.	.	.	-2%	.	.
Cc1ccc(-c2nc(NC(=O)c3nn(C)cc3[N+](=O)[O-])sc2C)cc1C	4	-11	-15%	-3%	-82*	-1
COc1ccc(OCCN2CCC(C(=O)NC(c3ccc(F)cc3)c3ncccc3C)CC2)cc1 (stereo not drawn)	.	.	.	1%	.	.
COc1ccc(C(=O)N2CCN(c3ccccn3)CC2)cc1	-4	1	-2%	-18%	7	5
CC(=O)c1ccc(NC(=O)C2(c3ccccc3)CCOCC2)cc1	0	2	18%	1%	-108*	-3
O=c1[nH]c(NCCO)nc2c1C1(CCCC1)Cc1ccccc1-2	-1	-5	-2%	32%	21	29
